In the library only some 3.4% were active in any assay of this set; here they are far more common.
MITF inh: inhibitors of human MITF. AlphaScreen MITF homodimerization, bead proximity signal. actives 0.91% (n = 650,000). O75030. inhibition, % at 2.6 µM; in the data active = inhibition above about 50%;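 note: 0% = vehicle wells with protein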
Target sequence (O75030 whole entry, looked up): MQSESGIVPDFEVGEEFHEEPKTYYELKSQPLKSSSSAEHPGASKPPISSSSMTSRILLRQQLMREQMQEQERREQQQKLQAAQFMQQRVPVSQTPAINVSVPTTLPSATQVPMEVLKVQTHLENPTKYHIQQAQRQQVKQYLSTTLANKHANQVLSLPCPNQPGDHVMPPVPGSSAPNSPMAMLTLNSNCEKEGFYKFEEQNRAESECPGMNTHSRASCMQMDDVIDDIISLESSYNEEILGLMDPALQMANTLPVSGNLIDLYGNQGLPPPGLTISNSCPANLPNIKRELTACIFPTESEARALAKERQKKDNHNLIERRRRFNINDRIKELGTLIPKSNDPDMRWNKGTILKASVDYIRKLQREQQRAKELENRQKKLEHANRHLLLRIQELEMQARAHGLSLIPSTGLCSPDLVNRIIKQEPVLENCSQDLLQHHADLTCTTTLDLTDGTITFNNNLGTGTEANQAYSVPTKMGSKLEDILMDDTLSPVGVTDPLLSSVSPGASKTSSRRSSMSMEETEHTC
FBW7 activator: activators of human E3 ligase FBW7; Q969H0; AlphaScreen FBW7–phospho-cyclin E peptide binding, activator screen; normalized activity (activation), % at 26.1 µM; actives 0.13% (n = 650,000); in the data active = normalized activity above about 1.9%;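 note: purified mutant Fbw7 with reduced substrate affinity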
TEAD-YAP block: TEAD-YAP interaction inhibition | HEK-TIYL cells, TEAD-Gal4/YAP UAS-luciferase luminescence | inhibition, % at 9.12 µM | actives 1.4% (n = 640,000) | AID 1259422; in the data active = inhibition above about 32%;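 note: 0% = median of test compound wells and 100% = reference inhibitor wells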
GPR151 ag: activators of human GPR151 | PathHunter beta-arrestin GPR151 cells, luminescence | activation, % at 11.2 µM | actives 1% (n = 650,000) | AID 1508602 | Q8TDV0; in the data active = activation above about 4.9%;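 note: 0% = median of compound wells and 100% = cells with positive control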
GPR151 confirm: human GPR151 activation, confirmation screen; shares compounds with GPR151 ag; GPR151 PathHunter beta-arrestin cells, luminescence, 90 min; % of EA-reagent control over plate median; activation, % at 11.2 µM; 6,700 tested, under 10 active;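 active = mean percent activation across replicates above the confirmation screen cutoff of 4.91%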
GPR119 counter: counter-screen for GPR151 activators: effect on human GPR119; shares compounds with GPR151 ag; GPR119 PathHunter beta-arrestin cells, luminescence, 90 min; 0 = compound-well median, 100 = enzyme-acceptor control; activation, % at 11.2 µM; actives 0.3% (n = 6,700);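 active = mean percent activation in the counterscreen above 29.09%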;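 note: counterscreen on off-target GPR119 to flag nonselective hits from the GPR151 activator screen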
* marks the source's active call; other numbers are inactive results; ! = not confirmed by another sample.

Cc1c(C(=O)Nc2ccc3c(c2)OCO3)sc2ncn(CC(=O)N3CC(C)CC(C)C3)c(=O)c12 (stereo not drawn) was read as MITF inh 12.8, FBW7 activator 0.2, TEAD-YAP block 5.8, GPR151 ag 5.0*, GPR151 confirm 0.5 and GPR119 counter 0.6.
Screening O=C1c2ccccc2C(=O)c2c1ccc(S(=O)(=O)O)c2O returned MITF inh -13.0, FBW7 activator -0.1, TEAD-YAP block -0.4 and GPR151 ag -1.5.
Screening COc1ccc(Cc2nnc(NC(=O)c3ccc(C(C)(C)C)cc3)s2)cc1OC returned MITF inh 8.5, FBW7 activator 0.0, TEAD-YAP block 6.1 and GPR151 ag -1.1.
For CCC(Sc1nc2ccccc2c2nc(C)nn12)C(=O)NCc1ccco1 (stereo not drawn) the results were MITF inh 10.9, FBW7 activator 0.0, TEAD-YAP block 1.5, GPR151 ag 8.7*, GPR151 confirm 0.0 and GPR119 counter 10.9.
For COc1ccc(-c2cc(Nc3ccc(NC(C)=O)cc3)nc(N)n2)cn1 the results were MITF inh -6.0, FBW7 activator 0.1, TEAD-YAP block -12.6 and GPR151 ag -0.9.
CCN1C(=O)/C(=C/c2cc(C)n(C3CCCC3)c2C)C(=O)NC1=S was read as MITF inh 21.0, FBW7 activator 0.0, TEAD-YAP block -0.1, GPR151 ag 6.3*, GPR151 confirm -0.5 and GPR119 counter -11.3.
`CCCCCNC(=O)c1c(O)c2c([nH]c1=O)CCCC2` gave MITF inh 9.2, FBW7 activator 0.5, TEAD-YAP block -14.0, GPR151 ag 17.8*, GPR151 confirm 1.1 and GPR119 counter 2.6.
COc1ccc(Br)cc1C1C2=C(CC(C)(C)CC2=O)Nc2nc3ccccc3n21 (stereo not drawn) was read as MITF inh -7.5, FBW7 activator -0.1, TEAD-YAP block 6.7 and GPR151 ag -0.8.
`NC(=O)c1sc2c(c1N)C(c1ccc(Cl)cc1)C1=C(N2)c2ccccc2C1=O` (stereo not drawn) gave MITF inh 15.3, FBW7 activator 0.1, TEAD-YAP block -2.7 and GPR151 ag 1.3.
For Cc1ccc(S(=O)(=O)NCC(=O)NNC=O)cc1 the results were MITF inh 5.9, FBW7 activator 0.0, TEAD-YAP block 12.4 and GPR151 ag 1.5.
For CCOC(=O)COc1ccc2oc(C)c(C(=O)OC(C)C)c2c1 the results were MITF inh 7.0, FBW7 activator 0.2, TEAD-YAP block 2.0 and GPR151 ag -0.3.
For Cc1ccc(C(=O)Nc2cc(-n3c(C)nc4ccccc4c3=O)ccc2F)cc1 the results were MITF inh -0.4, FBW7 activator -0.2, TEAD-YAP block -7.5 and GPR151 ag -0.5.
`Cc1cc(C)n2nc(C(=O)N/N=C/c3cc([N+](=O)[O-])ccc3O)nc2n1` gave MITF inh 3.2, FBW7 activator -0.8, TEAD-YAP block 2.4, GPR151 ag 5.8*, GPR151 confirm -0.6 and GPR119 counter -2.9.
`CCN(CC)c1ccc(/C=N/N2C(=O)c3ccccc3C2=O)c(O)c1` gave MITF inh -71.6, FBW7 activator 0.2, TEAD-YAP block 3.8, GPR151 ag 8.3*, GPR151 confirm -0.3 and GPR119 counter 2.2.
For COc1ccc(C2=N/C(=C/c3cccc(OC)c3OC)C(=O)O2)cc1Br the results were MITF inh 7.9, FBW7 activator 0.0, TEAD-YAP block -2.5, GPR151 ag 5.0*, GPR151 confirm -1.4 and GPR119 counter 1.0.
`O=C(O)c1ccc(F)c(S(=O)(=O)NCc2ccccc2)c1` gave MITF inh 0.9, FBW7 activator 0.0, TEAD-YAP block -17.3 and GPR151 ag -0.8.
CN(Cc1cccc([N+](=O)[O-])c1)C1CCCCC1 was read as MITF inh -1.5, FBW7 activator 0.1, TEAD-YAP block 4.5 and GPR151 ag 0.4.
CC(C(=O)N1c2ccccc2CC1C)N1CCN(c2ccccn2)CC1 (stereo not drawn) was read as MITF inh 14.3, FBW7 activator 0.5, TEAD-YAP block 13.2, GPR151 ag 5.3*, GPR151 confirm 0.4 and GPR119 counter -8.1.
Screening COc1cc2nc(N3CCN(Cc4ccc5c(c4)OCO5)CC3)nc(Nc3ccc(N4CCOCC4)cc3)c2cc1OC returned MITF inh 8.3, FBW7 activator 0.2, TEAD-YAP block -7.8 and GPR151 ag -0.6.
Screening CCSc1nc2sccn2c(=O)c1C(=O)Nc1cc(C(C)(C)C)nn1C returned MITF inh 5.8, FBW7 activator -0.1, TEAD-YAP block -4.2, GPR151 ag 5.0*, GPR151 confirm 1.1 and GPR119 counter 3.2.
`CC(C)c1ccc(OCC(=O)O/N=C(\N)c2cccc([N+](=O)[O-])c2)cc1` gave MITF inh -10.9, FBW7 activator -0.3, TEAD-YAP block -3.6, GPR151 ag 16.0*, GPR151 confirm -0.1 and GPR119 counter -7.1.
Cc1cccc(NC(=O)c2cc(N3C(=O)CCC3=O)ccc2N2CCCCC2)c1 was read as MITF inh -14.5, FBW7 activator -0.1, TEAD-YAP block 3.7, GPR151 ag 8.2*, GPR151 confirm 0.0 and GPR119 counter 8.5.
C[n+]1cccc(C(=O)Nc2ccccc2)c1 was read as MITF inh 16.8, FBW7 activator 0.3, TEAD-YAP block -0.9, GPR151 ag 5.4*, GPR151 confirm -1.1 and GPR119 counter -7.6.
`Cc1ccc(C2=N/C(=C/c3ccc([N+](=O)[O-])cc3)C(=O)O2)cc1` gave MITF inh -7.2, FBW7 activator 0.1, TEAD-YAP block 1.5, GPR151 ag 7.9*, GPR151 confirm -0.5 and GPR119 counter -7.7.
For Cc1ccc(C2CC(=O)n3nc(N)nc3N2)cc1 (stereo not drawn) the results were MITF inh 14.2, FBW7 activator -0.1, TEAD-YAP block -1.4, GPR151 ag 5.9*, GPR151 confirm -0.5 and GPR119 counter 4.7.
Screening C=CCOc1ccccc1CN1CCc2nnc(CNC(=O)C3CCC(=O)N3)n2CC1 (stereo not drawn) returned MITF inh 6.7, FBW7 activator 0.0, TEAD-YAP block -6.7, GPR151 ag 5.6*, GPR151 confirm 1.2 and GPR119 counter 10.6.
Screening COc1ccc2o/c(=N\NC(=O)c3ccccc3Nc3ccccc3)c(C(N)=O)cc2c1 returned MITF inh -10.8, FBW7 activator 0.1, TEAD-YAP block 13.0, GPR151 ag 21.7*, GPR151 confirm -0.9 and GPR119 counter -14.0.
COC(=O)C1=NNC2C(=O)N(c3ccc(OC)cc3)C(=O)C12 (stereo not drawn) was read as MITF inh 17.6, FBW7 activator 0.2, TEAD-YAP block 8.0, GPR151 ag 6.1*, GPR151 confirm 0.1 and GPR119 counter 7.6.
`Cc1ccc(OCCCN2CCN(C)CC2)c(C(C)(C)C)c1` gave MITF inh 30.7, FBW7 activator -0.3, TEAD-YAP block -0.6 and GPR151 ag 0.5.
